Assay results reported in publication PMC7862700, “An all-to-all approach to the identification of sequence-specific readers for epigenetic DNA modifications on cytosine”.

How the values were obtained:
Assay in all cases: DAPPL (digital affinity profiling via proximity ligation, sequencing); 10 mM Tris-HCl pH 7.5, 50 mM NaCl, 1 mM DTT, 4% glycerol, room temperature, 30 min; GST-TFs on glutathione beads, 16-mer random dsDNA library, 0.1% formaldehyde crosslink after washing; high values mean tight binding
Conditions in all cases: protein: recombinant; tags: N-terminal GST; dsDNA, one strand shown
GABPA = biological target: T1, GABPA (Homo sapiens, UniProt Q06546 1-454)
T1 sequence: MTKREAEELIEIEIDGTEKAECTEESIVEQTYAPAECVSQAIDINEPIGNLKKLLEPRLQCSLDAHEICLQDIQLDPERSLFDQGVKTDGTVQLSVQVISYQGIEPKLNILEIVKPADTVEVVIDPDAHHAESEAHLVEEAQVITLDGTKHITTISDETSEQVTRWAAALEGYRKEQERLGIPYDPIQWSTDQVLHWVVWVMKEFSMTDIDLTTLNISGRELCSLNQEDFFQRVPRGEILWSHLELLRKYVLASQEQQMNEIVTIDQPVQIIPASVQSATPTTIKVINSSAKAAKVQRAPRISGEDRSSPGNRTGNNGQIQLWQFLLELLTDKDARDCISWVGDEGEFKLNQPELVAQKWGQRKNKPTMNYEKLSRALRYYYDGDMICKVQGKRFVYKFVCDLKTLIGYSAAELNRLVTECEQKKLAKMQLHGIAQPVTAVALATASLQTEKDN
Outline: (§1)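 In yeast, human transcription factors were expressed with a GST fusion, then pulled down on glutathione beads and given DNA barcodes. Pooled with a tag-only sample, they were exposed to 200 nmole of a 16-mer random double-stranded DNA library (Tris/NaCl/DTT/glycerol buffer, room temperature, 30 min), washed, crosslinked with 0.1% formaldehyde, proximity-ligated using BsaI/T4 ligase for 1 h at 37 °C, PCR-amplified and read on an Illumina NextSeq500. Each hexamer's frequency of reads for a factor, divided by the matching frequency for the tag-only sample, gives the binding signal.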

ELF1 = ELF1 (Homo sapiens, UniProt P32519 1-619)
Outline: as §1

SPI1 = SPI1 (Homo sapiens, UniProt P17947 1-270)
Outline: as §1

SPIC = biological target: T2, SPIC (Homo sapiens, UniProt Q8N5J4 1-248)
T2 sequence: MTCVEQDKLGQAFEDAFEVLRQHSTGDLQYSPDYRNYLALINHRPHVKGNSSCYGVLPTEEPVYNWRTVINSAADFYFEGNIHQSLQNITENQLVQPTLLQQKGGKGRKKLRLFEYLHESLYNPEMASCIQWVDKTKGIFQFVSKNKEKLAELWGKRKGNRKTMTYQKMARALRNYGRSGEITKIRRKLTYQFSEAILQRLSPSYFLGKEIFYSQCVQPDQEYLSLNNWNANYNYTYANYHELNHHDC
Outline: as §1

ELF4 = ELF4 (Homo sapiens, UniProt Q99607 1-663)
Outline: as §1

ELF3 = biological target: T3, ELF3 (Homo sapiens, UniProt P78545 1-371)
T3 sequence: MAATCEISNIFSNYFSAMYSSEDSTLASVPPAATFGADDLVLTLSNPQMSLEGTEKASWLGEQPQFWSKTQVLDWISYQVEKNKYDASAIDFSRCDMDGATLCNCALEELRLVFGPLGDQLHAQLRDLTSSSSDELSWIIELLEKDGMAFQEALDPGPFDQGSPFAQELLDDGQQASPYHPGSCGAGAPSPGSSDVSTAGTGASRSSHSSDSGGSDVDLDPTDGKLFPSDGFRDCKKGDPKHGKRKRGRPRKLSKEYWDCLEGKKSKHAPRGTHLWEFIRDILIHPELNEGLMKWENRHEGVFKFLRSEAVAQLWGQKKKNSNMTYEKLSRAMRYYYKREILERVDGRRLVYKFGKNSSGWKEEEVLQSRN
Outline: as §1

ETV1 = ETV1 (Homo sapiens, UniProt P50549 1-477)
Outline: as §1

ETV7 = biological target: T4, ETV7 (Homo sapiens, UniProt Q9Y603 1-341)
T4 sequence: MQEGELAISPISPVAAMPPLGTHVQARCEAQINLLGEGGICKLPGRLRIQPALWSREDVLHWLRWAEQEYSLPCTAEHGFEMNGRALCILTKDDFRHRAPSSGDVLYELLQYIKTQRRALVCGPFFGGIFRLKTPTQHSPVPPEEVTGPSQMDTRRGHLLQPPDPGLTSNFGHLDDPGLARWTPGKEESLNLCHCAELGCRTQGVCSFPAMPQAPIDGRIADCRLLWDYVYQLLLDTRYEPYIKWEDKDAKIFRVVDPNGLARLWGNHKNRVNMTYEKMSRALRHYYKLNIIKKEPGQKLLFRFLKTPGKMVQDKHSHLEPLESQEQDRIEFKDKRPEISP
Outline: as §1

ELF5 = biological target: T5, ELF5 (Homo sapiens, UniProt Q9UKW6-2 1-255)
T5 sequence: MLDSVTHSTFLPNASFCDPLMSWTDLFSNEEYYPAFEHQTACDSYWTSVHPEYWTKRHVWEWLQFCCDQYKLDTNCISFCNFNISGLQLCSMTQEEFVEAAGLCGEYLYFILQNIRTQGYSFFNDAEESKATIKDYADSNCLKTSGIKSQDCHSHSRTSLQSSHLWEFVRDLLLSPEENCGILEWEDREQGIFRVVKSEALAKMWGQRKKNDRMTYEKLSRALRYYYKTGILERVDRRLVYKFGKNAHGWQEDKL
Outline: as §1

ETV3 = biological target: T6, ETV3 (Homo sapiens, UniProt P41162-2 1-143)
T6 sequence: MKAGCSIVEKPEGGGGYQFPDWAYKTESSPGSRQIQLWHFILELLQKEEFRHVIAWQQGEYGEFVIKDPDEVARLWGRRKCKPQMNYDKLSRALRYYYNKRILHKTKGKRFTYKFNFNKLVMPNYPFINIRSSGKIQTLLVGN
Outline: as §1

ETV6 = ETV6 (Homo sapiens, UniProt P41212 1-452)
Outline: as §1

FEV = biological target: T7, FEV (Homo sapiens, UniProt Q99581 1-238)
T7 sequence: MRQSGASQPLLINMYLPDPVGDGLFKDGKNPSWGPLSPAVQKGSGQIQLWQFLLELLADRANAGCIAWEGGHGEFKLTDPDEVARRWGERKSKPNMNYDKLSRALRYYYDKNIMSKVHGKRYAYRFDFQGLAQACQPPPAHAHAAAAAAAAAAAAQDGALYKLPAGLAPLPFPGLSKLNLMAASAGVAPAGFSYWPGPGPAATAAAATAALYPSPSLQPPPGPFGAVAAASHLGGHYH
Outline: as §1

ETV2 = biological target: T8, ETV2 (Homo sapiens, UniProt O00321 1-342)
T8 sequence: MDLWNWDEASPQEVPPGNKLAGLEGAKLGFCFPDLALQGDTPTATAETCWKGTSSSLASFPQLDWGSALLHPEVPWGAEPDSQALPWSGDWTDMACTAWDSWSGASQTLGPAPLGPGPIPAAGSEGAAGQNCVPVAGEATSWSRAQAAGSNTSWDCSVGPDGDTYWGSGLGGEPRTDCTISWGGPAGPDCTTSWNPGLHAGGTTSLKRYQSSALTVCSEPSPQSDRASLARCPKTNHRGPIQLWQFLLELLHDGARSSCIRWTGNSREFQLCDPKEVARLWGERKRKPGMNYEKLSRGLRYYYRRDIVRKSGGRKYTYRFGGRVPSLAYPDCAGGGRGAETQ
Outline: as §1

CRX = CRX (Homo sapiens, UniProt O43186 1-299)
Outline: as §1

ETS2 = biological target: T9, ETS2 (Homo sapiens, UniProt P15036 1-469)
T9 sequence: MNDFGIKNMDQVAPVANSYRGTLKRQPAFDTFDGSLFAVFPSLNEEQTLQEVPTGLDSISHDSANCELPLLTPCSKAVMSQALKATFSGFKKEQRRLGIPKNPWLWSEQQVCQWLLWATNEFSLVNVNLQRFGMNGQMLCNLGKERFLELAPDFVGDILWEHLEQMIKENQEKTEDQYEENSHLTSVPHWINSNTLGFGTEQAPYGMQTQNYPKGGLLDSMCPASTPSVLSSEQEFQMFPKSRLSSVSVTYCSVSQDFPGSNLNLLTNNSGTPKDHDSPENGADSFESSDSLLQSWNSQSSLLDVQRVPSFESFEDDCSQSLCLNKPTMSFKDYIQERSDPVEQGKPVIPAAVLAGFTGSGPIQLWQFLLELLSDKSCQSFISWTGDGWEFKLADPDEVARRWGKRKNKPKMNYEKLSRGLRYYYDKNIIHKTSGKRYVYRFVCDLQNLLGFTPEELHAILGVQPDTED
Outline: as §1

Chain of ELF4 (Q99607 whole entry): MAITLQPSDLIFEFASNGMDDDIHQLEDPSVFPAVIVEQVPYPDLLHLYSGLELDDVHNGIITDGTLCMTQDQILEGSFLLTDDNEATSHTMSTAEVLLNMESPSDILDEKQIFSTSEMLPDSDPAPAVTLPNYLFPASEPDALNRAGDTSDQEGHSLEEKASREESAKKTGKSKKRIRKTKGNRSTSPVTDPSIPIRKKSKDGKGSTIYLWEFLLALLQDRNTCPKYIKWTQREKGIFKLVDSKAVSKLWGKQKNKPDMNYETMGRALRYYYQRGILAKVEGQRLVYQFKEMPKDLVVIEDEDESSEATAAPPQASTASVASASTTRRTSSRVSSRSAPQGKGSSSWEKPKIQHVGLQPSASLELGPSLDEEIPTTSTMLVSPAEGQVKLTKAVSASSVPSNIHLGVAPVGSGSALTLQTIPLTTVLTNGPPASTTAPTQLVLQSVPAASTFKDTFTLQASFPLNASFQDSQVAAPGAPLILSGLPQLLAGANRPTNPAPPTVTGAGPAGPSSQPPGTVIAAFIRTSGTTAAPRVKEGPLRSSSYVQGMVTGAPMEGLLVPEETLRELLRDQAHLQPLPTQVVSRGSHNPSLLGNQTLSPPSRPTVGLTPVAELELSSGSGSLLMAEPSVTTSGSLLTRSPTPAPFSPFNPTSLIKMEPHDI
Chain of CRX (O43186 whole entry): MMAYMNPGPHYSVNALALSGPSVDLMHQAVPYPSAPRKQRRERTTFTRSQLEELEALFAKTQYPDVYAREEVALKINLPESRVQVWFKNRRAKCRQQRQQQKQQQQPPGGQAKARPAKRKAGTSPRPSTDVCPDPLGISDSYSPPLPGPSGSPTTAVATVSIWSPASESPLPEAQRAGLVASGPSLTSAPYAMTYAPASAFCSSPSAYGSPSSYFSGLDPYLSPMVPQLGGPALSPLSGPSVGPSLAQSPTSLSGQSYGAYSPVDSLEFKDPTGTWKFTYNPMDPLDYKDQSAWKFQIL
Chain of ETV6 (P41212 whole entry): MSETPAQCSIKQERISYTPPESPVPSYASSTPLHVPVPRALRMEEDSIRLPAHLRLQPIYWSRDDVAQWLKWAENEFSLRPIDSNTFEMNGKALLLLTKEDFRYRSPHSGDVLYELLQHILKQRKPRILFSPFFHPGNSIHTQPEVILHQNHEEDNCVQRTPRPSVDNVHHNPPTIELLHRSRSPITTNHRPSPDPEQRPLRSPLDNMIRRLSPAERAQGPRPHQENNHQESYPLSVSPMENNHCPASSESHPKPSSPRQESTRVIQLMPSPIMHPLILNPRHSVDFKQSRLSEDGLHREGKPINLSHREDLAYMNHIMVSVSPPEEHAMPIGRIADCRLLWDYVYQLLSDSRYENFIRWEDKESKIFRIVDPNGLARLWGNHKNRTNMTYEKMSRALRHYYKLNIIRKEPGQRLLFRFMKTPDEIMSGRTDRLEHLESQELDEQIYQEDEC
Chain of ELF1 (P32519 whole entry): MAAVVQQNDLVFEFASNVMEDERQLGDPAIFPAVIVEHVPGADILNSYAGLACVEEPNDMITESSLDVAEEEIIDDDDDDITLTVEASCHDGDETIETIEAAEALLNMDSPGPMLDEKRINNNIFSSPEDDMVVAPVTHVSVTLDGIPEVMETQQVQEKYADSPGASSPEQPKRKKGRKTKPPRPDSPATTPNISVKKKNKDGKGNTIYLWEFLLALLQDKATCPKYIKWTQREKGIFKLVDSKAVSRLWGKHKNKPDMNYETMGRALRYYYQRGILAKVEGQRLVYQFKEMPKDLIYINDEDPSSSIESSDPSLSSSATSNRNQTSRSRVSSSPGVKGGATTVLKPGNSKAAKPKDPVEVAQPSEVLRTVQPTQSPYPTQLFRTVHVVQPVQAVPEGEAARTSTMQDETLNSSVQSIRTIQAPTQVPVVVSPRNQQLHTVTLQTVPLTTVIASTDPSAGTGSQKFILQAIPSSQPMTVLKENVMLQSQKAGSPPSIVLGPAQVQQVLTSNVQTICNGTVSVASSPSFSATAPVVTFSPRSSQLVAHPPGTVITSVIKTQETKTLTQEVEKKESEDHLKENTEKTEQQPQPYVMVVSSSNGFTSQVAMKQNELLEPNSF
Chain of ETV1 (P50549 whole entry): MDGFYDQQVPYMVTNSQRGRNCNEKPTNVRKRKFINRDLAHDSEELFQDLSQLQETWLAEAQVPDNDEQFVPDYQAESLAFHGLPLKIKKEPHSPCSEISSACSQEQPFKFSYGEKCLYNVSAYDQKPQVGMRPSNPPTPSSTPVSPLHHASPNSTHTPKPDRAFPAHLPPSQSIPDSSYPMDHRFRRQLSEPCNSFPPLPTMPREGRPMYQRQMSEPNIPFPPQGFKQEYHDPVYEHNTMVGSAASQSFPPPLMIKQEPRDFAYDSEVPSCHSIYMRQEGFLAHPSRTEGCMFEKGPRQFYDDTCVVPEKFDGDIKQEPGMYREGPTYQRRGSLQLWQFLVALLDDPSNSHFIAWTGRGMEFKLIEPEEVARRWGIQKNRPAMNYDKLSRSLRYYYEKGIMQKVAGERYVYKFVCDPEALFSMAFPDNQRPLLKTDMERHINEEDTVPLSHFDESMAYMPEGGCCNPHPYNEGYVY

Sequence	binding signal (GABPA)	binding signal (ELF1)	binding signal (SPI1)	binding signal (SPIC)	binding signal (ELF4)	binding signal (ELF3)	binding signal (ETV1)	binding signal (ETV7)	binding signal (ELF5)	binding signal (ETV3)	binding signal (ETV6)	binding signal (FEV)	binding signal (ETV2)	binding signal (CRX)	binding signal (ETS2)
AACGCG	1.04 fold enrichment (6-mer frequency, TF over GST control)	1.05 fold enrichment (6-mer frequency, TF over GST control)	1.05 fold enrichment (6-mer frequency, TF over GST control)	1.1 fold enrichment (6-mer frequency, TF over GST control)	1.01 fold enrichment (6-mer frequency, TF over GST control)	1.02 fold enrichment (6-mer frequency, TF over GST control)	1.04 fold enrichment (6-mer frequency, TF over GST control)	1.02 fold enrichment (6-mer frequency, TF over GST control)	1.03 fold enrichment (6-mer frequency, TF over GST control)	1.1 fold enrichment (6-mer frequency, TF over GST control)	1.01 fold enrichment (6-mer frequency, TF over GST control)	–	–	–	–
AAAGGC	1.1 fold enrichment (6-mer frequency, TF over GST control)	–	–	1 fold enrichment (6-mer frequency, TF over GST control)	1.04 fold enrichment (6-mer frequency, TF over GST control)	–	–	1.03 fold enrichment (6-mer frequency, TF over GST control)	1 fold enrichment (6-mer frequency, TF over GST control)	–	–	1.01 fold enrichment (6-mer frequency, TF over GST control)	1.04 fold enrichment (6-mer frequency, TF over GST control)	1.03 fold enrichment (6-mer frequency, TF over GST control)	1 fold enrichment (6-mer frequency, TF over GST control)
